In ChEMBL document CHEMBL3988442, “University of Dundee, Small-Polar-MMV Screening Library” (2021):
The whole screen tested about 48,000 compounds, of which about 13,000 (27%) showed an effect of 50% or more. Some of the results follow.

System: Wolbachia pipientis
Assay: Anti-Wolbachia Cell-Based Screen
Type: functional
Set-up: scale not given: in the data most compounds retested in dose-response had high values
Conditions: 5 µM

Compound | Percent Effect
CCCc1nccn1-c1cccc(C(C)O)c1 (configuration not stated) | 0.8056%
COc1cccc(C2CCN2C(=O)c2cnccn2)c1 (configuration not stated) | -9.896%
CCCS(=O)(=O)CC(=O)NC(C)c1cccc(-n2cccn2)c1 (configuration not stated) | -8.263%
Cc1ccc(C)c(CS(=O)(=O)CC(=O)NCCCOC(C)C)c1 | 103.7%
Cc1nc(CN(C)C2CCN(Cc3ccc(Cl)s3)C2)no1 (configuration not stated) | 99.87%
CCCSCC(=O)N1C[C@@H](NC(C)=O)[C@H](c2ccc(OC)cc2)C1 | 13.13%
Cc1nc(CN2CCC3(CC2)CCN(C(=O)c2cscn2)C3)cs1.O=C(O)C(F)(F)F | -22.9%
CS(=O)(=O)N1CCCC12CCCN(C(=O)c1ccc3c(c1)OCO3)C2 (configuration not stated) | -9.352%
CC(C)CNC(=O)C1=NOC2(CCN(Cc3cccc(C#N)c3)C2)C1 (configuration not stated) | 102.8%
COC(=O)c1ccccc1NC(=O)c1nc2ccccc2n(C)c1=O | 2.974%
CCc1nc(CNCC2CCCN2c2cccnn2)no1 (configuration not stated) | 94.84%
Cn1ccnc1CN1CCC2(CC1)CC(Oc1cccnc1)C2.O=C(O)C(F)(F)F.O=C(O)C(F)(F)F | -13.8%
CCCS(=O)(=O)N1CCC(NCc2c(C)nn(C)c2OC)CC1 | -2.561%
O=C1CO[C@H]2CN(Cc3c[nH]c4ccccc34)C[C@H]2N1 | 5.983%
CC(Cc1cccc(F)c1)C(=O)NS(=O)(=O)c1cnn(C)c1 (configuration not stated) | -18.57%
COc1nc(C)c(C(=O)N2CCc3[nH]nc(C4CCCC4)c3C2)s1 | -0.6209%
COCCN1CCN(C(C)C(=O)Nc2ccnn2C(C)C)CC1 (configuration not stated) | -8.101%
Cn1nc2c(cc1=O)CN(CC(=O)Nc1cc(C(C)(C)C)no1)CC2 | 4.087%
COc1cc(N2CCC3(CCCN3Cc3ccn(C)n3)CC2)ncn1.O=C(O)C(F)(F)F | -11.95%
O=C(CN(Cc1cccnc1)CC1CCCO1)Nc1ccc(F)cc1 (configuration not stated) | -1.761%
CC(=O)NCc1nnc2n1CCN(c1ncnc3c1CCC3)CC2 | -4.362%
COC1CCN(S(=O)(=O)N2CCC3(CCCNC3=O)C2)CC1 (configuration not stated) | 4.322%
CC1(C)CC1C(=O)NS(=O)(=O)Cc1cc(-c2ccccc2)no1 (configuration not stated) | -6.027%
Cc1ccnc(CC(C)N(C)c2cc(CN)nc(C)n2)c1 (configuration not stated) | -4.516%
Cc1n[nH]c(C)c1-c1c(C#N)c(N)nc2c1CCc1[nH]ccc1-2 | 9.181%

Compound | Percent Effect
CC(C)c1ncc2c(n1)CN(Cc1cccc(OCC(N)=O)c1)CC2 | -10.24%
Cc1ccc2c(c1)CCC21CCN(C(=O)CO)CC1 | -11.41%
CC(NC(=O)COc1ccccc1C(=O)O)c1ccc(F)cc1 (configuration not stated) | -21.32%
CCc1csc(C2CCCN(C(=O)c3ccc4c(c3)OCO4)C2)n1 (configuration not stated) | -10.1%
COc1ccc(CNC(=O)N2CCOCC2C2CC2)c(C)c1 (configuration not stated) | -4.702%
COC(=O)c1cccc2nc([C@H]3CCN(Cc4ccccc4C)C3)oc12 | 0.4423%
Cn1cc(C(=O)N2CCCC(c3ccncc3)C2)cn1 (configuration not stated) | 78.37%
O=C(O)[C@@H]1CCN(C(=O)c2cscn2)[C@@H]1c1ccc(F)cc1 | 132.5%
Br.O=C(O)c1csc(NCCc2ccccc2)n1 | 93.16%
CC(C)N1CCC(Cc2cncc(-c3cc(F)ccc3C(=O)O)n2)C1 (configuration not stated) | 135%
CC(C)OC(=O)N1CCC(Cc2cccc(C(N)=O)c2)C1 (configuration not stated) | 0.346%
COc1ccccc1OCCC(=O)N1CCCC1Cn1cccn1 (configuration not stated) | 114.3%
O=C(N1CCCO1)[C@@]12CCO[C@@H]1CCN(Cc1ccc(F)cc1)C2.O=C(O)C(F)(F)F | 99.96%
O=C(c1ccsc1)N1C[C@@H]2C[C@@H](c3nnc(C4CC4)o3)O[C@@H]2C1 | 1.173%
O=C(Cc1ccco1)N1C[C@H]2CCC[C@@]2(COCC2CC2)C1 | 4.43%
CS(=O)(=O)Cc1ccc(Cl)cc1NCc1ccccc1F | -2.816%
CC(=O)N(Cc1noc(C2CC2)n1)C1CCN(CC2CCOCC2)C1 (configuration not stated) | 115.6%
Cc1ccc(NC2CCN(C(=O)c3ccc(Cl)o3)CC2)nn1 | -2.526%
COCCN(Cc1ccc(C)o1)C(=O)Nc1nnc2ccccn12 | -21.85%
CC(CC(F)(F)F)NCc1ccccc1-n1ccnc1 (configuration not stated) | 3.95%
Nc1cc2c(nn1)CCN(C(=O)c1cccnc1Oc1ccccc1)C2 | -19.15%
CCOCCN1CCC(c2cnccn2)CC1 | 103.5%
Cc1cc(CNC(=O)CCc2c(C)nc3cc(O)nn3c2C)no1 | 92.65%
CC(C)(C)OC(=O)N1CSC[C@@H]1C(=O)NCc1ccsc1 | -2.991%
O=C(O)C(F)(F)F.c1ccc(CN2Cc3nccn3CC(Cn3cccn3)C2)nc1 (configuration not stated) | 97.11%

Compound | Percent Effect
O=C(CCn1cccn1)NCCOc1cccc(Cl)c1 | 87.31%
CCn1c(C2CCCN(Cc3ccc(F)cc3Cl)C2)nn(C)c1=O (configuration not stated) | -0.1084%
CC(C)(C)OC(=O)N1CCC(NCc2cnn(C(C)(C)C)c2)CC1 | -19.8%
CC(=O)N1CCC(c2nnc3ccc(C(=O)NC(C)C)cn23)C1 (configuration not stated) | 15.69%
CN(C)CCN1C[C@@H]2CN(C(=O)c3ccsc3)C[C@@H]2C1=O.O=C(O)C(F)(F)F | -6.945%
CCN1CCC(CC(=O)N(C)CC(=O)c2ccc(O)cc2)CC1 | -2.698%
CNc1cc(C)nc(N2Cc3cnn(Cc4ccc(F)cc4)c3C2)n1 | 67.48%
O=C(N[C@@H]1CCNC[C@H]1O)c1ccc(-c2ccc(F)cc2)cc1 | 15.94%
CCc1ccc(C(=O)N(CC(F)(F)F)C2CCCOC2)o1 (configuration not stated) | 5.996%
CN(C)C(=O)N1CCn2c(Cn3cccn3)cnc2C1 | -38.04%
Fc1ccc2c(c1)C1(CCNCC1)CC2OCC1CC1 (configuration not stated) | -8.217%
C[C@H]1C(=O)NC[C@H]2CN(Cc3cccc(F)c3)C[C@H]21.O=C(O)C(F)(F)F | 100.1%
CC1(C)CN(CC(F)(F)F)CCN1CC(=O)NC1CCCC1 | 1.341%
CC(C)C1=NOC2(CCN(C(=O)C3CCCC3)CC2)C1 | 98.86%
Cc1ccc(F)c(CNc2ccn(CCC(N)=O)n2)c1 | -13.86%
O=C(C1CC1)N1CCC(c2nc(-c3ccccc3)n[nH]2)CC1 | -8.829%
COCCNC(=O)c1cc(OC)ccc1Br | 8.343%
Cc1cnc(N2CCC3(CC2)CC3C(=O)NCC2CC2)nc1 (configuration not stated) | -18.23%
CCCC(O)CN1CCC(=O)N(CCOC)Cc2ccccc21 (configuration not stated) | 121.9%
CCCC(=O)NC(C(=O)OC)c1cc(F)ccc1F (configuration not stated) | 95.91%
O=C1CCC(=O)N1c1nn(Cc2ccccc2Cl)cc1Cl | 119%
COCCN1CCN(CCS(=O)(=O)C(F)(F)F)CC1C (configuration not stated) | 6.413%
CS(=O)(=O)NCc1ccc2c(c1)CCC2 | -9.378%
N#Cc1ccc(OC2CCN(C(=O)c3ccccc3Cl)CC2)nc1 | -3.988%
COc1ccc(C(=O)N2C[C@@H](C(=O)O)[C@H](c3ccccc3)C2)c(O)c1 | 5.335%

Compound | Percent Effect
COCc1nn(Cc2ccc(Cl)s2)c(=O)o1 | 85.2%
COc1ccc(C)cc1S(=O)(=O)NCCC(O)c1ccccc1 (configuration not stated) | -7.148%
Cc1occc1C(=O)N1CCCn2cnc(CN3CCCC3=O)c2C1 | 99.06%
COc1c(CNCc2ccccc2-n2ccnc2)c(C)nn1C | -0.9457%
CC(NC(=O)Cn1ccc(=O)n(C)c1=O)c1cc(F)ccc1F (configuration not stated) | 123.1%
OC1CCN(c2ccccc2NCc2nc(-c3ccoc3)no2)CC1 | 5.706%
Cc1cnc2c(S(=O)(=O)NC(=O)C(C)OCC3CC3)cccc2c1 (configuration not stated) | -0.9774%
Cc1cccc(N2CC[C@@H]3[C@@H](CO[C@H]3CNS(C)(=O)=O)C2)n1 | -14.44%
CN(Cc1cc(-c2ccncc2)no1)Cc1nccn1C | 1.044%
Cc1cc(NC(=O)N2CCCC(CO)C2)nn1-c1ccccc1Cl (configuration not stated) | 6.236%
Cc1nn(C)c(C)c1CC(=O)NCc1cccnc1OC1CCCC1 | 8.742%
O=C(c1ccc(OCC2CC2)nc1)N1CCCC(n2ccnc2)C1 (configuration not stated) | -1.875%
CN(C)CCn1ccc(NC(=O)NC(C)(C)c2nccs2)n1 | 4.261%
Cn1cc(C(=O)O)c(-c2ccc(F)cc2F)n1 | -6.689%
COCc1nc(N(C)CCSc2ccccc2)c2cnn(C)c2n1 | -20.02%
O=C(NCc1cccnc1)C1CC(=O)N(CC2CC2)C1 (configuration not stated) | 7.078%
CC(C)[C@H]1CN(Cc2ccccn2)C[C@@H]1NC(=O)CC1CCC1 | -7.125%
O=C(NC[C@]12COC[C@H]1CN(Cc1cccc(F)c1)C2)c1ccco1 | 10.17%
O=C(O)C(F)(F)F.c1ccc(C[C@H]2CN(C3CCOCC3)CC[C@H]2OCC2CC2)cc1 | -4.378%
COCCN1C(=O)C2(CCC(C(=O)Nc3ccc(C)cc3)CC2)N=C1C (configuration not stated) | -12.68%
COc1c(CNCc2ccc(Cn3ccnc3)cc2)c(C)nn1C | 103%
CN(C)C(=O)CCCn1ccc(NCc2ccc(C#N)cc2)n1 | -12.19%
